Some test systems named below: T-47D breast; BT-549 breast; MDA-MB-435 melanoma; SW-620 colon; MCF7 breast; HCT-116 colon; KM12 colon; HCC-2998 colon.
Holding throughout (test): NCI-60 one-dose screen, 48 h (100 = growth as untreated, 0 = no growth, -100 = all killed)
Holding throughout (conditions): 10 µM unless noted

The panel holds about 83,000 compounds, 20% with a hit somewhere; the sample as a whole holds those more often.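 Treatment: one concentration, 48 hours, 96-well format. Scoring: percent growth, with anything below 10 considered active.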 Unmarked numbers belong to inactive results. Active and inactive are the calls of the source.

For `Nc1nc(N)c2nc(CNc3ccc(C(=O)CC(CCC(=O)O)C(=O)O)cc3)cnc2n1` (stereo not given), the growth in the assay with T-47D breast was 49.5%; with BT-549 breast, 63.3%; with MDA-MB-435 melanoma, 34.4%; in the assay with SW-620 colon, 25.7%; in the assay on MCF7 breast it was 22.8%; in the assay on HCT-116 colon, 21.6%. The growth in the assay on KM12 colon is 32.2%.
Regarding `Clc1ccc2c(c1)NC1(CCSc3ccccc31)n1nccc1-2` (stereo not given), the growth was 101% in the assay on T-47D breast; 97.4% with BT-549 breast; 110% with MDA-MB-435 melanoma; 102% in the assay with SW-620 colon; 102% with MCF7 breast; 97.3% in the assay on HCC-2998 colon. Also, the growth in the assay with KM12 colon is 102%.
For the compound `NC(=O)c1c(NC(=O)c2ccc(OCC3CCCO3)cc2)sc2c1CCCC2` (stereo not given), the growth was 80.5% with T-47D breast; 101% in the assay with BT-549 breast; 95.8% in the assay with MDA-MB-435 melanoma; 110% in the assay with SW-620 colon; 101% with MCF7 breast; 113% in the assay on HCC-2998 colon. In addition, the growth in the assay on KM12 colon was 66.9%.
Consider `C/C(=C\c1csc(C)n1)[C@@H]1C[C@@H]2O[C@]2(C)CCC[C@H](C)[C@H](O)[C@@H](C)C(=O)C(C)(C)[C@@H](O)CC(=O)N1`, for which the growth is -21.8% (active) in the assay with T-47D breast; -45.3% (active) in the assay on BT-549 breast; -79.7% (active) with MDA-MB-435 melanoma; -98.6% (active) in the assay with SW-620 colon; -82.1% (active) in the assay with MCF7 breast; -79.1% (active) with HCT-116 colon. In the assay on KM12 colon, the growth is -99.2% (active).
For the compound `C/C(=N\NC(=O)CC#N)c1cc2cc(Cl)ccc2o1`, the growth in the assay on T-47D breast is 78.4%; with BT-549 breast it was 125%; in the assay on MDA-MB-435 melanoma it was 106%; with SW-620 colon, 102%; with MCF7 breast it was 72.2%; in the assay on HCT-116 colon it was 107%. The growth with KM12 colon was 98.9%.
In the case of `C/C1=C\CCC2(C)OC2CC2CCC(C)(O)C(CC1)C2(C)C` (stereo not given), the growth was 91.7% in the assay on T-47D breast; 49.8% with BT-549 breast; 110% with MDA-MB-435 melanoma; 97.1% with SW-620 colon; 102% with MCF7 breast; 98.6% with HCT-116 colon. In the assay on KM12 colon, the growth was 108%.
Regarding `Clc1ccc(-c2nc(-c3ccco3)cn3ccnc23)cc1`, the growth is 40.2% with T-47D breast; 84.5% with BT-549 breast; 78.6% in the assay on MDA-MB-435 melanoma; 72.7% in the assay with SW-620 colon; 27.2% in the assay on MCF7 breast; 58.2% in the assay with HCC-2998 colon. The growth in the assay on KM12 colon was 48.7%.
For the compound `CCN1C(=O)N[C@H]2[C@@H]3NC(=O)c4ccc(Cl)n4[C@@H]3C[C@]21O`, the growth in the assay on T-47D breast was -7.84% (active); in the assay with BT-549 breast it was -23.4% (active); with MDA-MB-435 melanoma, 0.981% (active); in the assay on SW-620 colon, 3.96% (active); with MCF7 breast it was 1.38% (active); with HCC-2998 colon, 2.42% (active). For the same compound, in the assay with KM12 colon, the growth was 5.68% (active).
Turning to `O=S(=O)(NCCCNc1cc(-c2cn(-c3ccccc3)nc2-c2cccc(O)c2)ccn1)c1cccc2ccccc12`, the growth with T-47D breast is 33.1%; in the assay with BT-549 breast it was 37.1%; in the assay with MDA-MB-435 melanoma, 32.8%; in the assay with SW-620 colon, 22.5%; with MCF7 breast, 15.8%; in the assay on HCC-2998 colon, -71% (active). The growth in the assay with KM12 colon was 25.5%.
On to `N#Cc1ncc(-c2ccc(F)c(F)c2F)c(NC2CCCCCC2)n1`, for which the growth in the assay with T-47D breast is 62.7%; in the assay with BT-549 breast it was 71%; in the assay on MDA-MB-435 melanoma, 96%; in the assay with SW-620 colon it was 98%; in the assay on MCF7 breast, 83.5%; in the assay on HCC-2998 colon, 95.8%. The growth in the assay on KM12 colon is 74%.
For `Nc1nc(-c2cc3ccccc3o2)cc(=O)c(=O)[nH]1`, the growth in the assay on T-47D breast was 104%; in the assay on BT-549 breast, 106%; in the assay with MDA-MB-435 melanoma, 105%; in the assay on SW-620 colon, 102%; in the assay on MCF7 breast, 91%; in the assay with HCT-116 colon it was 110%. Moreover, the growth with KM12 colon was 105%.
With `CCCCNc1nnc(-c2cc(-c3cc4ccccc4o3)nn2-c2ccccc2)o1`, the growth in the assay on T-47D breast was 76.7%; with BT-549 breast it was 96.7%; in the assay with MDA-MB-435 melanoma, 101%; in the assay with SW-620 colon it was 103%; in the assay on MCF7 breast, 73.8%; in the assay on HCT-116 colon it was 89.4%. The growth in the assay with KM12 colon is 103%.
Turning to `CC(C)C[C@H](NC(=O)[C@@H](Cc1ccccc1)n1ccc(Nc2ccccc2)cc1=O)B(O)O`, the growth in the assay with T-47D breast is -15.4% (active); in the assay with BT-549 breast, -10.5% (active); in the assay with MDA-MB-435 melanoma, -51.3% (active); in the assay with SW-620 colon, -10.4% (active); in the assay on MCF7 breast it was 21.1%; in the assay with HCC-2998 colon, -83.8% (active). In addition, the growth in the assay on KM12 colon is -55.1% (active).
For the compound `COc1ccc(C(=O)N2CCN(C(=O)c3cc(OC)c(OC)c(OC)c3)CC2)cc1OCCCCOc1cc2c(cc1OC)C(=O)N1CCC[C@H]1C=N2`, the growth in the assay with T-47D breast was 85.4%; in the assay with BT-549 breast, 115%; in the assay with MDA-MB-435 melanoma, 108%; with SW-620 colon, 110%; with MCF7 breast it was 98.8%; in the assay with HCT-116 colon, 101%. Also, the growth with KM12 colon is 129%.
As for `CN(C)C/C=C/C(=O)Nc1cc2c(Nc3cccc(Cl)c3F)ncnc2cc1OCCOC(F)F`, the growth in the assay with T-47D breast is -4.28% (active); in the assay with BT-549 breast it was 41%; with MDA-MB-435 melanoma, 15.4%; with SW-620 colon, 31%; in the assay with HCT-116 colon, 25.7%; in the assay with HCC-2998 colon, 68.3%. Moreover, the growth in the assay with KM12 colon was 80.7%.
Take `O=C(CCl)NCCNc1nccc(Nc2ccc(S(=O)(=O)Nc3ccccn3)cc2)n1`: the growth in the assay on T-47D breast is 9.1% (active); in the assay with BT-549 breast, -5.35% (active); in the assay on MDA-MB-435 melanoma, 7.62% (active); in the assay on SW-620 colon, 8.07% (active); with MCF7 breast it was 11%; with HCC-2998 colon, 99.7%. The growth in the assay with KM12 colon was 34%.
Turning to `CC(=O)Nc1ccc2c(c1)/C(=C\C=C/c1ccc([N+](C)(C)C)cc1)c1ccccc1-2`, the growth in the assay on T-47D breast was 41.4%; with BT-549 breast, 94.6%; with MDA-MB-435 melanoma, 96%; in the assay with SW-620 colon it was 99%; in the assay with MCF7 breast it was 60.4%; with HCC-2998 colon, 114%. Besides, the growth with KM12 colon was 97.1%.
As to `CCc1c(C(=O)Nc2ccc3ccccc3c2)[nH]c(C)c1C(C)=O`, the growth with T-47D breast was 83.6%; with BT-549 breast, 112%; with MDA-MB-435 melanoma, 78.7%; in the assay with SW-620 colon it was 99.5%; in the assay with MCF7 breast, 84.6%; in the assay with HCC-2998 colon, 99.1%. In addition, the growth with KM12 colon is 84.7%.
Take `CC(Br)C(O)c1cc2c(cc1Br)OCO2` (stereo not given): the growth in the assay with T-47D breast is 100%; in the assay on BT-549 breast it was 96.6%; in the assay on MDA-MB-435 melanoma, 110%; in the assay on SW-620 colon, 104%; with MCF7 breast, 93%; in the assay on HCC-2998 colon, 111%. For the same compound, the growth in the assay on KM12 colon is 108%.
As to `CCCCCCOc1ccc(C2(Cl)c3ccccc3N(C)c3ccccc32)cc1`, the growth in the assay on T-47D breast was 44.2%; with BT-549 breast, 86.5%; in the assay on MDA-MB-435 melanoma, -23.5% (active); with SW-620 colon it was 7.18% (active); in the assay with MCF7 breast it was 0.626% (active); in the assay with HCC-2998 colon it was 59.8%. Also, the growth in the assay on KM12 colon was 62.9%.
On to `CC(C)(C)OC(=O)N1C/C(=C\c2cccs2)C(=O)/C(=C/c2cccs2)C1`, for which the growth was 82.5% with T-47D breast; 97.6% with BT-549 breast; 99.7% in the assay on MDA-MB-435 melanoma; 84.5% in the assay on SW-620 colon; 63.5% with HCT-116 colon; 106% in the assay on HCC-2998 colon. Further, the growth in the assay with KM12 colon was 97.2%.
With `COc1cc2c3c(c(=O)oc2cc1OS(=O)(=O)c1ccc(C(F)(F)F)cc1)CCCCC3`, the growth was 80.9% in the assay on T-47D breast; 75.4% in the assay on BT-549 breast; 91.6% in the assay on MDA-MB-435 melanoma; 102% with SW-620 colon; 66.6% with HCT-116 colon; 97.6% in the assay with HCC-2998 colon. In the assay on KM12 colon, the growth is 92.1%.
For the compound `O=C(CNC(=O)c1cccc2ccccc12)Nc1ccccc1Oc1ccccc1`, the growth with T-47D breast is 12.1%; in the assay with BT-549 breast, -0.557% (active); with MDA-MB-435 melanoma it was -5.12% (active); in the assay on SW-620 colon it was 22.8%; in the assay with HCT-116 colon it was -2.26% (active); in the assay on HCC-2998 colon, 21%. Besides, the growth in the assay with KM12 colon was 9.93% (active).
For `COc1ccc(NC(=O)c2cc3ccccc3nc2Nc2cc(OC)c(OC)c(OC)c2)cc1`, the growth was 27.1% in the assay on T-47D breast; 52.8% in the assay on BT-549 breast; 63.9% in the assay with MDA-MB-435 melanoma; 75.1% in the assay with SW-620 colon; 39.4% in the assay on MCF7 breast; 89% in the assay with HCC-2998 colon. Moreover, in the assay with KM12 colon, the growth was 37.9%.
For the compound `CCN(Cc1ccc(CN(CC)C(=O)C(Br)Br)cc1)C(=O)C(Br)Br`, the growth with T-47D breast was 27.9%; in the assay on BT-549 breast it was 36%; with MDA-MB-435 melanoma, 22.3%; with SW-620 colon, 21.6%; in the assay with HCT-116 colon, -21% (active); in the assay on HCC-2998 colon it was 18.8%. In addition, in the assay on KM12 colon, the growth is 4.49% (active).
Consider `CCCCn1c(=O)c(C2CNC(=O)c3ccccc3N2)cc2ccccc21` (stereo not given), for which the growth in the assay with T-47D breast is 93.7%; with BT-549 breast, 97.8%; in the assay with MDA-MB-435 melanoma, 105%; in the assay on SW-620 colon, 99.2%; in the assay with HCT-116 colon it was 94.9%; in the assay with HCC-2998 colon, 108%. Also, the growth with KM12 colon is 101%.
`COc1cc(CNC(=O)CSc2nc3ccccc3c(=O)n2Cc2cc(OC)c(OC)c(OC)c2)cc(OC)c1OC`: the growth with T-47D breast was 89.7%; in the assay on BT-549 breast, 104%; with MDA-MB-435 melanoma, 103%; in the assay on SW-620 colon, 109%; in the assay with MCF7 breast it was 92.7%; with KM12 colon it was 102%.
On to `CCn1cc(C(=O)O)c(=O)c2cc(F)c(N3CCN(S(=O)(=O)c4cccc5ccccc45)CC3)cc21`, for which the growth in the assay on T-47D breast is 5.29% (active); with BT-549 breast, -4.35% (active); in the assay on MDA-MB-435 melanoma, 11.4%; with SW-620 colon, 22.8%; with HCT-116 colon it was 5.45% (active); in the assay on HCC-2998 colon it was 31.6%. Moreover, the growth in the assay on KM12 colon was 11.7%.

The values above are taken from PubChem BioAssay (NCI).
